# Assay results taken from PubChem BioAssay AID588727 (Southern Research Specialized Biocontainment Screening …, 2011).
# Out of some 350,000 compounds screened, about 450 (0.13%) were called active. The rule behind the calls is not given here. Only a sample is shown. Measured potencies and affinities stand elsewhere.
# Assay: inhibitors of VEEV TC-83 cytopathic effect, confirmation, Vero cells (AID 588727)
# Conditions: VEEV TC-83 cytopathic effect inhibition, at 20 µM
# [1] = stronger effect = higher value unless noted
# [2] = measured here: 10K pilot screen inhibition, stronger effect = higher value
smiles,measurement,setting,value
CC(=O)N1CCC(N(CCCOC(C)C)S(=O)(=O)c2ccc([N+](=O)[O-])cc2)CC1,inhibition,[1],inactive
Cc1oc(-c2ccccc2Cl)nc1CSCC(=O)O,inhibition,[1],1.08% (inactive)
Cc1ccc(-c2nc(CSCC(=O)N3CCCC3)c(C)o2)cc1,inhibition,[1],inactive
CCN(CC)CCNC(=S)NC(=O)c1cn(-c2ccccc2)nc1-c1ccc(OC)cc1,inhibition,[1],inactive
Cc1onc(-c2ccccc2)c1C(=O)NC(=S)NNC(=O)c1ccncc1,inhibition,[1],1.78% (inactive)
COc1ccc(NC(=O)c2cn(-c3ccccc3)nc2-c2ccncc2)cc1,inhibition,[1],8.65% (inactive)
O=C(NC(=S)NCCO)c1cn(-c2ccccc2)nc1-c1ccccc1,inhibition,[1],1.03% (inactive)
Cc1onc(-c2ccccc2)c1C(=O)Nc1sc2c(c1C#N)CCC2,inhibition,[1],"2.67% [measured here: 10K pilot screen inhibition, stronger effect = higher value]"
same,outcome,[1],inactive
Cc1ccc(NC(=O)Nc2nnc(-c3ccccc3F)s2)cc1,inhibition,[1],0.72% (inactive)
Cc1ccc(S(=O)(=O)N(C)c2ccc(C(=O)Nc3c(C)n(C)n(-c4ccccc4)c3=O)cc2)cc1,inhibition,[1],2.04% (inactive)
Cn1ncc(Br)c1C(=O)O,inhibition,stronger effect = higher value,0.63% (inactive)
same,inhibition,[2],1.4%
CCC1CSC(Nc2ccc(C(=O)/C=C/c3ccc(Br)cc3)cc2)=N1 (stereo not drawn),inhibition,[1],0.39% (inactive)
CCC1CSC(Nc2ccc(C(=O)/C=C/c3cccc(C)c3)cc2)=N1 (stereo not drawn),inhibition,[1],32.8% (inactive)
O=C(NC1CCCc2c1cnn2-c1ccc(F)cc1F)c1ccccn1 (stereo not drawn),inhibition,[1],inactive
COCCC(=O)NC1CCCc2c1cnn2-c1cccc(C)c1C (stereo not drawn),inhibition,[1],inactive
O=C(NC1CCCc2c1cnn2-c1ccccc1F)c1ccncc1 (stereo not drawn),inhibition,[1],inactive
COc1ccc(C(=O)NC2CCCc3c2cnn3-c2cc(F)cc(F)c2)c(OC)n1 (stereo not drawn),inhibition,[1],0.41% (inactive)
CC1=C(C(=O)NC2CCCc3c2cnn3-c2cccc(C)c2C)OCCO1 (stereo not drawn),inhibition,[1],1.75% (inactive)
Cc1cc(C(=O)NC2CCCc3c2cnn3-c2cccc(C)c2C)n(C)n1 (stereo not drawn),inhibition,[1],inactive
O=C(CSc1nnc(Cc2ccccc2)c(=O)[nH]1)Nc1ccccc1,inhibition,[1],1.19% (inactive)
CC1CCCC(=NNC(=O)C2COc3ccccc3O2)C1 (stereo not drawn),inhibition,[1],1.68% (inactive)
C=CCNc1n[nH]c(=S)s1,inhibition,[1],0.53% (inactive)
Cc1cc(/C=C(\C#N)C(=O)Nc2ccccc2)c(C)n1-c1cccnc1,inhibition,[1],4.21% (inactive)
CCC(NC(=O)Cc1c(C)c2cc3c(cc2oc1=O)OC(C)(C)CC3)C(=O)O (stereo not drawn),inhibition,[1],0.65% (inactive)
C(=N\N1CCN(C(c2ccccc2)c2ccccc2)CC1)/c1ccc2c(c1)OCO2,inhibition,[1],inactive
COC(=O)c1c(C)[nH]c(C(=O)C(C)OC(=O)c2c(C)noc2C)c1C (stereo not drawn),inhibition,[1],inactive
O=C1N=C(N2CCOCC2)SC1=C1CCCCC1,inhibition,[1],1.03% (inactive)
Cc1cc(N2CCN(Cc3nc(-c4ccc(F)cc4)oc3C)CC2)cc(C)n1,inhibition,[1],0.13% (inactive)
Cc1oc(-c2ccc(Cl)cc2)nc1CN1CCC(C(=O)NCCCN2CCOCC2)CC1,inhibition,[1],2.07% (inactive)
Cc1oc(-c2ccc(Cl)cc2)nc1CN1CCC(C(=O)NCC2CCCO2)CC1 (stereo not drawn),inhibition,[1],0.22% (inactive)
CCN(CCNC(=O)C1CCN(Cc2nc(-c3ccc(Cl)cc3)oc2C)CC1)c1ccccc1,inhibition,[1],inactive
Cc1cccc(N2CCN(Cc3nc(-c4cccc(Cl)c4)oc3C)CC2)n1,inhibition,[1],inactive
Cc1ccccc1-c1nc(CN2CCC(C(=O)NCCCN3CCCC(C)C3)CC2)c(C)o1 (stereo not drawn),inhibition,[1],9.38% (inactive)
CC(=O)c1cccc(-n2c(CCC(=O)O)ccc2-c2cccs2)c1,inhibition,[1],inactive
COc1ccc(-c2nnc(SCC(=O)c3cccs3)n2-c2ccc(Cl)cc2)cc1,inhibition,[1],8.15% (inactive)
O=C(N/N=C/c1cccnc1)C12CC3CC(CC(C3)C1)C2,inhibition,[1],2.16% (inactive)
Cc1[nH]c2ccc(F)cc2c1CCN(Cc1cccnc1)C(=S)Nc1cccc(F)c1,inhibition,[1],2.61% (inactive)
O=C(O)/C(=C\c1ccc(-c2ccc(F)cc2)o1)c1ccccc1,inhibition,[1],1.57% (inactive)
COc1cccc(/C=C2/CCC(CN(C)C)C2=O)c1 (stereo not drawn),inhibition,[1],48.7% (inactive)
CN(C)CC1CC/C(=C\c2ccc(O)cc2)C1=O (stereo not drawn),inhibition,[1],inactive
O=C(CSc1nc2c([nH]c3ccccc32)c(=O)n1-c1ccccc1F)NCC1CCCO1 (stereo not drawn),inhibition,[1],9.1% (inactive)
CCCN(Cc1nnc(-c2cccs2)o1)C(=O)c1cccc(S(=O)(=O)N2CCOCC2)c1,inhibition,[1],3.36% (inactive)
O=C(c1cc(S(=O)(=O)N2CCCCC2)ccc1F)N1CCCCC1,inhibition,[1],2.62% (inactive)
Cc1cc(C)nc(-n2nc(C)c(Oc3ccccc3O)c2C)n1,inhibition,[1],2.08% (inactive)
Cc1nn(-c2ccccn2)c(C)c1Oc1ccccc1O,inhibition,[1],0.59% (inactive)
CCOc1ccc(-c2ccc(SCc3ccccn3)nn2)cc1,inhibition,[1],8.3% (inactive)
Cc1[nH]c(C)c(S(=O)(=O)N2CCN(c3cccc(C(F)(F)F)c3)CC2)c1C(=O)N1CCCC1,inhibition,[1],0.9% (inactive)
Cc1[nH]c(C)c(S(=O)(=O)N2CCN(c3cccc(Cl)c3)CC2)c1C(=O)N1CCCC1,inhibition,[1],1.13% (inactive)
N=C1C(c2nc(-c3ccc(F)cc3)cs2)=C(O)CN1CCCN1CCOCC1,inhibition,stronger effect = higher value,1.67% (inactive)
same,inhibition,[2],0.31%
S=C(NCCCN1CCOCC1)N1CCN(c2nc(-c3ccc(Cl)cc3)cs2)CC1,inhibition,[1],1.38% (inactive)
CCc1cc(=O)oc2cc(C)cc(OC(C)C(=O)NCCN3CCOCC3)c12 (stereo not drawn),inhibition,[1],2.06% (inactive)
CC(C)CCSc1nc2ccccc2[nH]1,inhibition,[1],0.68% (inactive)
COc1ccc(OC)c(C(=O)COC(=O)COc2ccccc2F)c1,inhibition,[1],0.88% (inactive)
Cc1ccc(OCCCCN2CCC(C)CC2)c(Br)c1,inhibition,[1],0.3% (inactive)
Cc1ccc(OCCCCN2CCCCC2)c(Br)c1,inhibition,[1],inactive
CN(Cc1ccccc1)C(=O)COC(=O)c1cc(Cl)nc(Cl)c1,inhibition,[1],2.37% (inactive)
Cc1ccc(NC(=O)c2cccc(S(=O)(=O)N3CCN(C)CC3)c2)cc1F,inhibition,[1],inactive
CCOc1ccc(C(=O)Nc2sc3c(c2C(=O)OC)CC(C)(C)NC3(C)C)cc1,inhibition,[1],10.2% (inactive)
COC(=O)c1c(NC(=O)c2ccccc2)sc2c1CC(C)(C)NC2(C)C,inhibition,[1],1.35% (inactive)
COc1ccc(NC(=O)C2CCN(S(=O)(=O)c3cccc4nonc34)CC2)cc1,inhibition,[1],1.18% (inactive)
